{"source": "PubChem BioAssay AID651719", "about": "(The Scripps Research Institute Molecular Screening Center, 2012)", "note": "In all, about 360,000 compounds went through this assay and about 1,600 (0.44%) were called active. The list comes from a sample in which actives are over-represented; it also holds similar structures and randomly drawn compounds. Unmarked numbers belong to inactive results.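 The calls were made as follows: active = inhibition above the screen-wide average plus 3 SD (cut at about 13% in these data); inactive = the rest.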"}
{"biological_target": "Galanin receptor type 3 (Homo sapiens) (UniProt O60755)", "sequence (O60755 1-299 limits assumed)": "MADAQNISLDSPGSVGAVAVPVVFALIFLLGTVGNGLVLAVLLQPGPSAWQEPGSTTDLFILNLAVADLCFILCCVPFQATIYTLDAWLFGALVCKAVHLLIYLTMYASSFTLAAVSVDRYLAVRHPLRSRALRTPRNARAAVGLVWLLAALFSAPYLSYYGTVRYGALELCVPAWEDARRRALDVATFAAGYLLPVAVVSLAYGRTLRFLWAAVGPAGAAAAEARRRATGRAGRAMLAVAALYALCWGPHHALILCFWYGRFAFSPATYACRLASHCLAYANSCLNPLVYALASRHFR", "assay": "GalR3 antagonists in HEK293 cells, primary screen, cell-based, fluorescence readout (AID 651719);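 also: forskolin and galanin both at EC90 stimulate the cells; cAMP rise reported by CNG channel membrane potential dye signal; 0% = forskolin plus galanin with DMSO and 100% = forskolin alone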", "conditions": "HEK293 GalR3-CNG cAMP membrane potential fluorescence; at 3 µM; hits give high values; galR3 body fused to GalR1 C-terminus"}
{"compound": "CSc1nccc(NC(=O)c2ccc(C(C)(C)C)cc2)n1", "inhibition": "104% (active)"}
{"compound": "Cc1c(C(=O)NCCCc2ccccc2)cccc1[N+](=O)[O-]", "inhibition": "-5.51%"}
{"compound": "COc1ccccc1C(=O)N1O[C@]23C=C[C@]14C[C@@H](O)CC[C@]4(C)C2CC[C@]1(C)[C@@H]([C@H](C)/C=C/[C@H](C)C(C)C)CC[C@H]13", "note": "(some centres undefined)", "inhibition": "-7.73%"}
{"compound": "CC(Nc1ccc([N+](=O)[O-])cc1[N+](=O)[O-])c1ccccc1", "note": "(centres undefined)", "inhibition": "-6.77%"}
{"compound": "CCCCNC(=O)c1ccccc1NC(=O)C1=C(C)OCCS1", "inhibition": "103% (active)"}
{"compound": "Nc1[nH]c(C(=O)c2ccccc2)c(-c2ccc(Cl)cc2Cl)c1C(=O)c1ccccc1", "inhibition": "-7.95%"}
{"compound": "COc1cccc(CC(=O)N2CCN(C(=O)C(=O)c3cccc(C(F)(F)F)c3)CC2)c1", "inhibition": "1.16%"}
{"compound": "O=C(NCC(=O)N(CC1CCCO1)C(C(=O)NC1CCCCC1)c1ccccc1)c1ccco1", "note": "(centres undefined)", "inhibition": "-3.5%"}
{"compound": "CC1CCN(C(=O)c2ncn3c2C(=O)N[C@@H](C)C3)CC1", "inhibition": "-3.89%"}
{"compound": "Cc1c(Cl)cccc1NC(=O)CSc1ccc(-c2cccnc2)nn1", "inhibition": "14.3% (active)"}
{"compound": "CCOC(=O)C1=C(C(=O)OCC)C2N(Cc3ccc(C#N)cc3)c3ccccc3[C@@]23C[C@@H](C(=O)OC)N(S(=O)(=O)c2ccc(F)cc2)C3=N1", "note": "(some centres undefined)", "inhibition": "-4.3%"}
{"compound": "CCOC(=O)CNC(=O)N(C)[C@H]1C[C@H]2c3[nH]c4c(-c5ccc6c(c5)OCO6)cccc4c3CCN2C(=O)[C@H]1[C@H](C)O", "inhibition": "-5.71%"}
{"compound": "Cc1ccc2nc(CN(C)C(=O)[C@@H](Cc3ccccc3)NC(=O)[C@H]3O[C@@H](n4ccc(=O)[nH]c4=O)[C@H](O)[C@@H]3O)[nH]c2c1", "inhibition": "-7.44%"}
{"compound": "CCCCNC(=O)c1ccccc1NC(=O)c1ccccc1N(C)S(C)(=O)=O", "inhibition": "-3.23%"}
{"compound": "Nc1ncnc2c1ncn2C1OC(CO)CC1O", "note": "(centres undefined)", "inhibition": "53.3% (active)"}
{"compound": "CCCOc1ccc(Cc2c(O)nc(SC)[nH]c2=O)cc1C", "inhibition": "-4.3%"}
{"compound": "Cn1cnc([N+](=O)[O-])c1Sc1ccccc1", "inhibition": "-2.26%"}
{"compound": "CC1(C(=O)NS(=O)(=O)c2ccccc2)CCN1C(=O)Cc1ccc(-c2ccccc2)cc1", "note": "(centres undefined)", "inhibition": "0.25%"}
{"compound": "Brc1ccc(OCCn2ccnc2)cc1", "inhibition": "0.74%"}
{"compound": "COCCNC(=S)N(C)[C@H]1C[C@H]2c3[nH]c4ccccc4c3CCN2C[C@H]1[C@H](C)O", "inhibition": "-3.71%"}
{"compound": "CC(=O)N1c2ccc(S(=O)(=O)N3CCC(C(=O)N4CCN(c5ccccc5)CC4)CC3)cc2CC1C", "note": "(centres undefined)", "inhibition": "0.42%"}
{"compound": "COc1cc2c(cc1OC)CN(C(=O)c1ccc(S(=O)(=O)N3CCCCCC3)cc1)CC2", "inhibition": "1.33%"}
{"compound": "COc1ccc(CC(=O)Nc2ccccc2NC(=O)c2ccco2)cc1OC", "inhibition": "-2.83%"}
{"compound": "OC[C@@H]1CN(Cc2ccc(F)cc2)C[C@H](n2cnc3c(NC4CCCC4)ncnc32)O1", "inhibition": "-2.96%"}
{"compound": "CCOC(=O)c1c(NC(=O)CSc2nnc(Cc3csc(N)n3)n2C)sc(C)c1C", "inhibition": "-6.84%"}
{"compound": "COc1ccc(-c2cc(C(F)(F)F)nc(SCCC(=O)NCc3ccco3)n2)cc1", "inhibition": "-3.08%"}
{"compound": "COc1ccc(-c2cc(C(F)(F)F)nc(S(C)(=O)=O)n2)cc1OC", "inhibition": "20.7% (active)"}
{"compound": "Cc1cccc(NC(=O)c2ccc(S(=O)(=O)N(C)c3ccccc3)cc2)n1", "inhibition": "-6.82%"}
{"compound": "O=C(NN=Cc1ccco1)C(=O)Nc1ccc(Cl)c([N+](=O)[O-])c1", "inhibition": "-5.99%"}
{"compound": "COC(=O)C1=C(C)N(Cc2ccccc2C(F)(F)F)C(=NCc2ccc(OC)cc2)NC1c1cccc(C(F)(F)F)c1", "note": "(centres undefined)", "inhibition": "-3.7%"}
{"compound": "CCN1/C(=C\\c2ccc3ccccc3[n+]2CC)Sc2cc(C)ccc21", "inhibition": "45.8% (active)"}
{"compound": "O=C(O)Cn1c(Cc2ccccc2)nc2ccccc21", "inhibition": "-10.6%"}
{"compound": "Cc1[nH]nc2c1C(c1ccc(Br)cc1)NC2=O", "note": "(centres undefined)", "inhibition": "-4.49%"}
{"compound": "Cc1cc(N2CCN(C(=O)OC(C)(C)C)C[C@H]2C)ccc1N1CCN(Cc2ccccc2)[C@H](C)C1", "inhibition": "-6.01%"}
{"compound": "CCOc1cc(C(=O)N2CCc3cc(OC)c(OC)cc3C2)ccc1OC(F)F", "inhibition": "31.5% (active)"}
{"compound": "CC(=O)c1c(C)[nH]c(C(=O)COC(=O)c2cccs2)c1C", "inhibition": "-4.13%"}
{"compound": "CCCCCCCCN1C(=O)[C@@H](CC(=O)N2CCN(C(=O)OCC)CC2)C[C@@]2(C(=O)OC)C1=C[C@H](C1CCCC1)O[C@@H]2C", "inhibition": "-3.33%"}
{"compound": "O=C(NS(=O)(=O)c1cccs1)[C@H]1O[C@@H](n2ccc(=O)[nH]c2=O)[C@H](O)[C@@H]1O", "inhibition": "-5.05%"}
{"compound": "OC(c1ccccc1)(c1ccccc1)C1CCN(CCCOc2ccc(-c3ccsc3)cc2)CC1", "inhibition": "-4.38%"}
{"compound": "COc1ccc(NC(=O)CSc2nc(N)c(-c3ccccc3)c(=O)[nH]2)cc1", "inhibition": "1.59%"}
{"compound": "CCN(CC(=O)Nc1cc(Cl)ccc1C)C(=O)CSCc1ccccc1", "inhibition": "-6.08%"}
{"compound": "CC(=O)c1ccc(NC(=O)N[C@@H](Cc2ccccc2)C(=O)O)cc1", "inhibition": "-4.01%"}
{"compound": "CC[C@H](C)[C@H]1CNC(=O)C(=O)N1CC1CCN(CCc2ccc(OC)c(OC)c2)CC1", "inhibition": "1.44%"}
{"compound": "O=C(CSc1ccc(-c2cccs2)nn1)Nc1ccccc1F", "inhibition": "-4.48%"}
{"compound": "CN(CC(=O)Nc1ccc(OC(F)(F)F)cc1)C(=O)C1CCC1", "inhibition": "-3.79%"}
{"compound": "COc1ccc(/C=C/C(=O)OCC(=O)N2CCN(S(=O)(=O)c3ccc(C)cc3C)CC2)cc1OC", "inhibition": "-2.95%"}
{"compound": "COC(=O)C1=C(C(=O)OC)C2C=C(C(C)C)C1C(=O)C2(C)O", "note": "(centres undefined)", "inhibition": "-4.32%"}
{"compound": "CN(Cc1cnccn1)C(=O)c1cc(COc2cccc(C(F)(F)F)c2)on1", "inhibition": "-2.96%"}
{"compound": "COCc1cc(N2CCN(C(=O)OC(C)(C)C)C[C@@H]2C)ccc1N1CCN(Cc2ccccc2)[C@H](C)C1", "inhibition": "-0.36%"}
{"compound": "CC1(C)CC(N2CCN(C(c3ccccc3)c3ccccc3)CC2)=CC(=[N+]2CCCCC2)C1", "inhibition": "39.8% (active)"}
{"compound": "c1ccc(Cc2ccc(OCCn3ccnc3)cc2)cc1", "inhibition": "44.4% (active)"}
{"compound": "CCCn1nc(C(=O)NNC(=O)CSCC(=O)Nc2cc(C)on2)c2ccccc2c1=O", "inhibition": "21.7% (active)"}
{"compound": "Cc1cc(Br)cn2c(Cc3ccccc3C(F)(F)F)c(-c3ccc(C#N)cc3)nc12", "inhibition": "-0.22%"}
{"compound": "Nc1ncnc2c1ncn2[C@@H]1O[C@H](C(=O)N[C@@H](CCc2ccccc2)C(=O)NCC(=O)N2CCOCC2)[C@@H](O)[C@H]1O", "inhibition": "-4.93%"}
